Among all 290,000 compounds or so, about 3,000 (1%) were called active. The sample as a whole holds a higher share of actives than the screen did. A number with no mark means an inactive call. No stated cut-off is given here; in the data, active means inhibition mostly above about 36% (no sharp cut-off); inactive means mostly below about 34%.

This test is described as follows: inhibition of NOD1-driven NF-kB reporter – cell-based, luminescence, uHTS, primary screen (AID 1578).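 Further: HEK-293T reporter cells stimulated with the NOD1 agonist gamma-tri-DAP.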 The following applies: NOD1-driven NF-kB luciferase reporter cells, at 4 µM, hits give high values.
For the compound `CC1=CC(=O)C(C(C)C)=C/C1=N/OS(=O)(=O)c1ccccc1`, the inhibition is -5.3%. For `C=CCn1c(=O)c2c3c(sc2n2c(Nc4ccc(C(=O)OCC)cc4)nnc12)CCCC3` the value was -30.7%; for `O=C(Nc1cccc(S(=O)(=O)C(F)F)c1)c1ccc(Cl)c(S(=O)(=O)N2CCOCC2)c1`, 4.5%; for `O=C(CCl)Nc1ccc(N=Nc2ccccc2)cc1`, 107% (active). Turning to `CCN1CCN(Cc2ccc(NC(=O)c3ccc(C)c(NC(=O)c4cccc5[nH]ccc45)c3)cc2C(F)(F)F)CC1`, the inhibition was -0.1%. With `COc1cc(/C=C/CO)cc(OC)c1OC/C=C(\C)CCC=C(C)C`, the inhibition was 0.8%.

For `c1ccc(-c2noc(-c3ccno3)n2)nc1`, the inhibition is -2.2%.

Consider `Cn1cnc([N+](=O)[O-])c1S(=O)(=O)c1ccc(Cl)cc1`, for which the inhibition was -30.1%. In the case of `O=C(C1=NN[C@@H]2C(=O)N(c3ccccc3C(F)(F)F)C(=O)[C@H]12)c1cnccn1`, the inhibition is -13.1%. As for `N#C/C(=C(/O)COC(=O)CCc1ccc(S(=O)(=O)N2CCOCC2)cc1)c1nc2ccccc2[nH]1`, the inhibition is 93.4% (active).

For the compound `O=C(NNC1=NCCC1)c1ccc(Br)cc1`, the inhibition is 6.7%. On to `Cc1ccsc1/C=C/c1ccc2cccc(O)c2n1`, for which the inhibition was 63.2% (active). For `COC(=O)C1CCN(C(=O)/C(C)=C\c2ccccc2)CC1` the value was -32.2%. In the case of `Cn1nnc2cc(NC(=O)Nc3cccc(C(F)(F)F)c3)ccc21` it was -5.1%; in that of `N#C/C(=C\c1cc([N+](=O)[O-])ccc1Cl)C(N)=O`, -44.7%; in that of `COc1ccc2cc(S(=O)(=O)N3CCOCC3)ccc2c1`, -5.6%. For `Cc1cccc(N(C(=O)CNC(=O)c2ccco2)C(C(=O)NC2CCCC2)c2ccncc2)c1` (configuration not stated) the value was -12.6%; for `O=C(NNC(=O)c1ccccc1C(F)(F)F)c1csc(N2CCOCC2)n1`, -87.8%. Turning to `O=C(O)CSc1nnc(-c2ccc3c(c2)OCO3)o1`, the inhibition was 4.3%.

For `CCCCOc1nc2ccccc2nc1C(C#N)S(=O)(=O)c1ccccc1` (configuration not stated), the inhibition was 79.5% (active). With `O=C(Nc1ccccn1)c1ccc2ccccc2c1O`, the inhibition was -61.1%.

As for `CCCCNC(=S)N/N=C1\C(=O)c2cccc3cccc1c23`, the inhibition is -56.3%. For `Cn1c(-c2ccccc2)cnc1SCC(=O)N1CCCCC1` the value was 32% (active); for `CC(C)C1Cc2c(sc3c2c(=O)n(Cc2ccccc2)c2nncn32)CO1` (configuration not stated), 12.9%. In the case of `Brc1ccccc1-n1nnc(-c2nccs2)n1` it was -44.7%.

With `COC(=O)CCc1ccc(O)cc1`, the inhibition was -24%. Consider `CC(=O)Nc1ccc(Br)c2ccccc12`, for which the inhibition is -4.6%. For `CS(=O)(=O)N(CCC#N)Cc1ccc(/C=C2\C(=O)Nc3ccccc32)o1`, the inhibition was 57.1% (active).

As to `CCOc1ccccc1NC(=S)NC(=O)C1CCCCC1`, the inhibition is -8%. In the case of `COc1ccc(CCNC(=O)CCC(=O)N2CCOc3ccc(C)cc32)cc1OC` it was 10.2%. Regarding `Cc1ccc(C(=O)/C=C/c2cc(Br)cc(Br)c2O)o1`, the inhibition is 89.5% (active). Turning to `Cc1ccc(C(=O)NCCCN2CCOCC2)c(C)c1`, the inhibition was -33.2%. As to `Cc1ccccc1CN1CCC(Oc2ccc(C(=O)NCc3ccccn3)cc2)CC1`, the inhibition was 17%.

As for `Cc1cccc(CSC(Nc2ccc(F)cc2)=C(C#N)C#N)c1`, the inhibition was 83.7% (active). `CCCOc1ccc(C(=O)CCN2CCCCC2)cc1`: the inhibition was 35.7%. For `OCCN1CCN(c2ncnc3sc(-c4ccccc4)cc23)CC1` the value was -0.1%; for `CC(C)=CC(=O)Nc1c(C)cc(C)cc1Cl`, -18%; for `Cc1cccc(OC(C)C(=O)N2CCCN(C)CC2)c1C` (configuration not stated), -5.8%. In the case of `Cn1c(-c2csc(-c3ccccc3)n2)n[nH]c1=S`, the inhibition was -29.3%. On to `O=C(CCC(=O)NC1CCCCCCC1)Nc1nnc(C(F)(F)F)s1`, for which the inhibition was 4.2%.

Consider `COc1ccccc1NC(=O)CN1CCN(CC(=O)Nc2ccccc2Cl)CC1`, for which the inhibition is -18.4%.

For the compound `COc1ccc(-n2c(-c3ccc(Br)cc3)c[n+]3c2CCc2ccccc2-3)cc1`, the inhibition is 13.3%. Regarding `O=C1CSC(c2cn(-c3ccccc3)nc2-c2cc3ccccc3oc2=O)N1Cc1ccco1` (configuration not stated), the inhibition was 3.1%. Regarding `O=C(N/N=C/c1ccc([N+](=O)[O-])o1)c1ccc(O)cc1`, the inhibition was 6.8%.

As for `Cc1ccc(CC(=O)NCc2ccc(Cl)cc2)cc1`, the inhibition was -57.8%.

With `Cc1n[nH]c(C)c1CCCCOc1ccc([N+](=O)[O-])cc1`, the inhibition was -1.4%.

As to `Cc1nn(-c2ccccc2)c(=O)c2ccccc12`, the inhibition is -47.4%. Take `Cc1ccc(C)c(NC(=O)CCN2CCCCC2)c1`: the inhibition is -14.7%.

With `Cc1ccc(/C=C2\C(=O)Nc3ccccc32)o1`, the inhibition is -9.5%. In the case of `Cc1ccc2occ(/C=N/NC(=O)c3ccccc3O)c(=O)c2c1`, the inhibition was -14.7%.

Regarding `Cc1cc(C(=O)NC2CC(C)(C)Cc3c2cnn3-c2ccccc2C)c(C)o1` (configuration not stated), the inhibition is -10.6%. As for `O=S(=O)(CC(CN1CCCC1)N1CCCC1)c1ccc2ccccc2c1` (configuration not stated), the inhibition was 51.2% (active). In the case of `Cc1ccc(C(=O)NC(=S)NNS(=O)(=O)c2ccc(C)cc2)cc1` it was -34.4%; in that of `Cc1ccc(S(=O)(=O)N2CCCCC2)cc1NC(=O)CSc1ncnc2ccccc12`, 58.7%. Consider `COc1ccc(CCNc2oc(Cc3ccccc3)nc2C#N)cc1OC`, for which the inhibition was 25.6%. On to `S=c1nc(-c2ccccc2)[nH]c2ccccc12`, for which the inhibition was -26.9%.

As for `CN(C)CCNC(=O)/C(=C/c1ccc(-c2cccc([N+](=O)[O-])c2)o1)NC(=O)c1ccccc1`, the inhibition was 4.2%.

On to `Cc1cc(C)cc(NC(=O)CSc2nc(CSc3ccc(Cl)cc3)cc(=O)[nH]2)c1`, for which the inhibition is 8.6%. For `COCCn1c(C)cc(C(=O)CSc2nc(C)c(C)c(C)n2)c1C`, the inhibition is -5.4%. For the compound `O=C(Nc1ccc(OC(F)(F)F)cc1)Nc1cccc([N+](=O)[O-])c1`, the inhibition is 75.1% (active). Turning to `O=C(CCCNS(=O)(=O)c1cccc2nsnc12)NCc1ccc(Cl)cc1`, the inhibition is -12%. Consider `Cc1ccc(C)c(N2CCN(CCCNC(=O)Cn3cc4c(n3)CCC(C)C4)CC2)c1` (configuration not stated), for which the inhibition is -16.2%. In the case of `O=C(Nc1ccc(N2CCOCC2)cc1)C1CC(=O)N(c2ccccc2)C1` (configuration not stated) it was -35.3%; in that of `O=C(O)c1cccc(CN2C(=O)S/C(=C/c3cccc([N+](=O)[O-])c3)C2=O)c1`, 1.5%.

`CC(=O)Nc1ccc(N=Cc2c(O)c(C(=O)Nc3ccccc3)cc3ccccc23)cc1`: the inhibition was 39.6%. Turning to `CN(C)c1ccc(/C=C/c2nc3ccccc3s2)cc1`, the inhibition was -3.1%. Consider `CC(C)(C)C(=O)Nc1cc2nn(-c3ccccc3)nc2cc1Cl`, for which the inhibition was 87.1% (active).

For the compound `Cc1ccc(OCC(O)CNC2CCCC2)c(C)c1` (configuration not stated), the inhibition is 0%. For `CCCNS(=O)(=O)c1ccc(CCC(=O)Nc2cc(Cl)ccc2Oc2ccccc2)cc1` the value was 79.1% (active); for `COC(=O)c1ccc(CN2C(=O)NC3(CCC(C)CC3)C2=O)cc1` (configuration not stated), -51.8%; for `Cc1cc(C)cc(N(C(=O)c2csnn2)C(C(=O)NC(C)(C)C)c2cccs2)c1` (configuration not stated), 10.5%. As for `C/C(=N\O)c1ncc(C(F)(F)F)cc1Cl`, the inhibition is -23.5%.

As to `O=C(c1ccc(F)cc1)N1CCN(C2=NS(=O)(=O)c3ccccc32)CC1`, the inhibition is -41.6%.

Regarding `O=C(c1ccccc1)C1CCN(c2ncccc2[N+](=O)[O-])CC1`, the inhibition is -8.7%. Take `CCc1ccc(NC(=O)CN(c2ccccc2)S(=O)(=O)N(C)C)cc1`: the inhibition was -17.6%. `Cc1csc(CN(C)C(=O)CC2C(=O)NCCN2Cc2ccc(F)cc2Cl)n1` (configuration not stated): the inhibition is -11.4%. In the case of `Cc1ccccc1-n1nc2c(c1NC(=O)c1c(-c3ccccc3Cl)noc1C)CS(=O)(=O)C2`, the inhibition was -10.3%.

As to `CCC(=O)N1N=C(c2cccs2)CC1c1ccc(C)cc1` (configuration not stated), the inhibition was 1.5%. In the case of `CCOc1ccc(NCCC(O)c2ccc(F)cc2)cc1` (configuration not stated), the inhibition was 34.5% (active). In the case of `CN=c1scc(-c2cccs2)n1/N=C/c1ccc(O)c(O)c1O`, the inhibition was -24.6%. With `N#Cc1c(NC(=O)c2ccccc2)sc2c1CCC2`, the inhibition is -29.6%. As to `O=C(Nc1nnc(S(=O)(=O)N2CCCCC2)s1)c1ccc(Cl)cc1`, the inhibition is 37.5%. As to `CCOc1ccc2nc(SCC#N)c(C#N)cc2c1`, the inhibition was 68.2% (active). Take `CC(C)N1CC(C(=O)Nc2ccc(Cl)c([N+](=O)[O-])c2)CC1=O` (configuration not stated): the inhibition is -8.3%. For `O=C(NC(=O)c1ccccc1)Nc1ccccn1`, the inhibition is 64.2% (active). Regarding `CSc1ccccc1C(=O)Nc1cccc(N(C)S(C)(=O)=O)c1`, the inhibition was -8.4%. In the case of `COc1ccc(CNC(=O)C2CCCN(S(=O)(=O)c3ccc(Br)s3)C2)cc1` (configuration not stated), the inhibition was -13.3%. In the case of `COc1ccc(-c2nnc3sc(C4CCCCC4)nn23)cc1OC` it was 9.5%. `NC(=O)c1ccc(NC(=O)CCNC(=O)c2ccco2)cc1`: the inhibition is 0%.

As for `COc1ccc(NC(=O)CSc2[nH]c(=O)cc(C)c2C#N)cc1OC`, the inhibition is -23.7%. On to `CSc1ccc(/C=N/S(=O)(=O)c2ccccc2)cc1`, for which the inhibition is 3.8%. Turning to `CN(CC(=O)N1CCN(c2ccc(F)cc2)CC1)S(=O)(=O)c1ccc2c(c1)c(=O)n(C)c(=O)n2C`, the inhibition is -11.7%. In the case of `CC(CN1CCOCC1)OC(=O)c1ccc(C(C)(C)C)cc1` (configuration not stated) it was 68.1% (active). In the case of `O=C(Nc1nc2cc3c(cc2s1)OCCO3)c1cccc(N2C(=O)CCC2=O)c1` it was -14.7%.

As for `N#C/C(=C\c1ccc(F)c(Cl)c1)S(=O)(=O)c1ccccn1`, the inhibition was 0.3%. On to `CNc1ccccc1C(C)(C)c1cc(-c2cccc([N+](=O)[O-])c2)no1`, for which the inhibition was -54.1%. Take `Cc1cc2oc(=O)cc(CN3CCOCC3)c2cc1Cl`: the inhibition was 6.3%.
